Max response data for 94 compounds are collected here from PubChem BioAssay AID2314 (National Center for Advancing Translational Sciences (NCATS), 2010).

Structures are written as SMILES. About 37,000 (12%) of roughly 300,000 compounds were called active. No stated cut-off is given here; in the data, active means max response mostly above about 13% (no sharp cut-off); inactive means mostly below about 14%. This excerpt belongs to a sample that is enriched for actives.

This test can be described thus: Cycloheximide Counterscreen for Small Molecule Inhibitors of Shiga Toxin. Further: read at 38.3 µM for the half of the compounds with a filed dose; 0% is about no effect. The settings on record: cell reporter, cycloheximide protein synthesis inhibition counterscreen; stronger effect = higher value. On the technique in general: The purpose of a counterscreen is to sort out artefacts and off-target activity.
Take `Cc1ccc(CSCC2Nc3ccc(C(=O)N4CCN(c5ccc(F)cc5)CC4)cc3NC2=O)cc1` (centres undefined): the max response was -5.97% (inactive).

Take `O=C(O)/C(=C/c1cccnc1)NC(=O)c1ccccc1`: the max response is 0.766% (inactive).

For the compound `CC(=O)c1cccc(S(=O)(=O)N2CCC(n3nnc4cc(F)ccc43)CC2)c1`, the max response is -0.975% (inactive).

As for `CCOC(=O)CNC(=O)/C=C/c1c(Cl)cccc1Cl`, the max response is -3.14% (inactive).

For `CC(CC(=O)Nc1ccc(F)cc1F)S(=O)(=O)c1ccc2c(c1)NC(=O)CO2` (centres undefined), the max response is 2.18% (inactive).

With `Cc1cc(C)cc(NC(=O)N(C)Cc2ccccc2)c1`, the max response was 4.9% (inactive).

As to `Cc1ccc2c(c1)N(CC(=O)N1CCOCC1)C(=O)CO2`, the max response is -3.08% (inactive).

On to `CCn1nc(C)c(/C=N/NC(=O)Cc2ccc(Cl)cc2)c1C`, for which the max response was 27.9% (active).

Consider `Cc1ccc(C2CC(c3cccc(NS(C)(=O)=O)c3)=NN2S(C)(=O)=O)cc1` (centres undefined), for which the max response is 45.1% (active).

Take `COCCCN1C(=O)C(=O)/C(=C(/O)c2ccc(S(=O)(=O)N3CCOCC3)cc2)C1c1ccc(F)cc1` (centres undefined): the max response is -2.34% (inactive).

`O=C(Nc1nnc(C2CC2)s1)C1=NN(C2CCS(=O)(=O)C2)C(=O)CC1` (centres undefined): the max response is -6.02% (inactive).

Consider `COc1ccc2c3c(c(=O)oc2c1OCC(=O)C(C)(C)C)CCCC3`, for which the max response was 35% (active).

`Cc1ccc(C2=Nc3c(ccc4ccccc34)C(c3ccncc3)=NN2)cc1`: the max response was 1.6% (inactive).

As for `O=C(Nc1cccc(-n2cnnn2)c1)c1cccnc1`, the max response was -4.68% (inactive).

For the compound `C=CCOc1ccc(/C=C2\SC(=S)N(CCC(=O)O)C2=O)cc1`, the max response was -2.97% (inactive).

With `O=C(c1cc(-c2ccc(O)cc2)on1)N1CCCc2ccccc21`, the max response is 32.9% (active).

With `CN(CC(=O)Nc1ccc(N2CCOCC2)cc1)CC(=O)Nc1ccccc1[N+](=O)[O-]`, the max response is -1.06% (inactive).

Take `CCn1nnnc1SCC(=O)Nc1ccc(N(C)C)cc1`: the max response is 25.2% (active).

For `CCC(=O)Nc1nnc(S(=O)(=O)N(CC(C)C)c2ccccc2)s1`, the max response was 10.1% (inactive).

Regarding `O=C(c1cccs1)N1CCC(c2nc3ccccc3s2)CC1`, the max response is -1.42% (inactive).

As for `O=C1Nc2cc(Cl)c(Cl)cc2N(O)N1c1ccccc1Cl`, the max response was 4.44% (inactive).

Turning to `Cc1ccc(N=Cc2c(O)n(-c3nccs3)c(=O)c3ccccc23)c(C)c1`, the max response was 0.787% (inactive).

Take `CC1CCCCC1NC(=O)CSc1nnc(-c2ccncc2)n1CCCN(C)C` (centres undefined): the max response was -2.68% (inactive).

In the case of `Cc1ccccc1-c1nc(CS(=O)(=O)CC(=O)NC(C)c2ccccc2)c(C)o1` (centres undefined), the max response is 1.09% (inactive).

`C=CCCN(C(Cc1ccccc1)C(=O)OC)S(=O)(=O)c1cc(Br)ccc1Br` (centres undefined): the max response is -0.573% (inactive).

Turning to `COC(=O)c1cc(C)sc1NC(=O)CC1Nc2ccccc2NC1=O` (centres undefined), the max response is 22.8% (active).

In the case of `Cc1c(CCC(=O)N[C@@H](CC(C)C)C(=O)O)c(=O)oc2c(C)c3oc4c(c3cc12)CCCC4`, the max response was -2.26% (inactive).

As to `COc1ccc(CSc2nnnn2-c2ccc(O)cc2)cc1F`, the max response is -3.78% (inactive).

`O=C(Cc1ccccc1)Nc1ccc(NC(=O)c2cccnc2)cc1`: the max response is -2.68% (inactive).

On to `Cc1ccc(-n2[nH]c(C)c(/C=N/NC(=O)c3cccc([N+](=O)[O-])c3)c2=O)cc1C`, for which the max response was 34.1% (active).

Regarding `CCOC(=O)N1CCN(S(=O)(=O)c2ccc(Br)cc2)CC1`, the max response was -0.649% (inactive).

Turning to `O=C(CN1C2=NCCN2c2ccccc21)c1cccs1`, the max response is 4.8% (inactive).

In the case of `O=C(NCc1ccccn1)c1cnc2sccn2c1=O`, the max response is -2.63% (inactive).

As to `Cc1nn(C)c(C)c1C(C)NC(=O)c1ccc(OC2CCN(Cc3ccccn3)CC2)cc1` (centres undefined), the max response was -1.08% (inactive).

For the compound `CCN1C(=O)/C(=C2\SC(N3CCCCC3)=NC2=O)c2ccccc21`, the max response is 18.4% (active).

In the case of `CCc1ccc(C(=O)COC(=O)c2ccco2)cc1`, the max response was 42.3% (active).

Consider `COc1cccc(C(=O)Nc2nnc(S(=O)(=O)N3CCCCC3)s2)c1`, for which the max response was -1.34% (inactive).

For `CCn1c2ccccc2c2cc(NC(=O)CNC)ccc21`, the max response is -0.552% (inactive).

Regarding `CN1C(=O)/C(=C\c2ccc(-c3ccccc3)o2)SC1=S`, the max response is 9.37% (active).

As to `Cc1cccc(NC(=S)NCc2ccc3[nH]c4c(c3c2)CCCC4)c1`, the max response was 9.68% (inactive).

As to `N#CCc1ccc(NC(=O)c2ccccc2C(=O)Nc2ccc(CC#N)cc2)cc1`, the max response was 21.8% (active).

As to `Cc1cc2oc(=O)cc(CN3CCN(S(=O)(=O)c4cccs4)CC3)c2cc1C(C)C`, the max response is -2.14% (inactive).

In the case of `COC(=O)c1nc(NC(=O)c2ccc(C(C)(C)C)cc2)n[nH]1`, the max response is 4.76% (inactive).

For `CCCCCCCCC(=O)NCCOc1ccccc1`, the max response was -1.44% (inactive).

On to `O=C1CCN(Cc2ccc([N+](=O)[O-])cc2)CCN1[C@H](CO)Cc1ccccc1`, for which the max response was -3.88% (inactive).

Regarding `N#C/C(=C1/CCCN1)c1ccccn1`, the max response was -2.58% (inactive).

Take `CCc1cc2c(=O)c(-c3ccc(F)cc3)c(C(F)(F)F)oc2cc1OCC(=O)O`: the max response is -0.895% (inactive).

With `Cc1ccc(C(=O)N2CC(=O)Nc3ccc(F)cc3C2c2ccc(F)cc2)cc1` (centres undefined), the max response is -2.84% (inactive).

For the compound `C/C(=N/NC(=O)c1ccc(NC(=O)c2ccc(F)cc2)cc1)c1ccccc1`, the max response is 11% (inactive).

On to `Cc1nc2ccc(C(=O)O)cc2[nH]1`, for which the max response was -7.8% (inactive).

`Cc1cc(C(=O)N/N=C/c2ccc(O)c([N+](=O)[O-])c2)c(C)n1-c1ccc(F)cc1`: the max response was 24.9% (active).

Turning to `O=C(CCCNS(=O)(=O)c1cccc2nsnc12)NCCN1CCN(c2ccccc2F)CC1`, the max response is -4.37% (inactive).

As for `CC(=O)Cn1cnc2c(cnn2-c2ccccc2)c1=O`, the max response is 20.7% (active).

Consider `CCOC(=O)Cn1c(O)c(N=NC(=O)CNC(=O)Cc2ccccc2)c2ccccc21`, for which the max response is 5.93% (inactive).

As to `COCCNc1cc(-c2ccccc2)nc2cc(-c3cccc(F)c3)nn12`, the max response was -0.87% (inactive).

As to `CC(=O)Nc1cc2ccc(OC(C)=O)cc2oc1=O`, the max response is -3.66% (inactive).

Consider `COC(=O)c1cc(S(=O)(=O)NCC2CCN(Cc3ccc(Cl)cc3)CC2)cn1C`, for which the max response was -2.79% (inactive).

On to `CNC(=S)NNC(=O)c1sccc1OCc1ccccc1`, for which the max response was -0.196% (inactive).

On to `COc1cc(OC)c(-n2cc(-c3ccc(Cl)cc3)[nH]c2=O)cc1Cl`, for which the max response is 0.883% (inactive).

On to `COc1cc(/C(=C/c2ccccc2)c2ccccc2)c2c(c1)oc1ccccc12`, for which the max response was -1.79% (inactive).

With `COc1ccc(NC(=O)C2COc3ccccc3O2)cc1` (centres undefined), the max response is 41% (active).

Turning to `COc1cc(/C=N/NC(=S)Nc2cccnc2)cc(OC)c1O`, the max response is 14% (inactive).

With `Cc1ccc(C)c(Cn2cnc3c(oc4ccccc43)c2=O)c1`, the max response is 20.1% (active).

Turning to `COc1ccc(/C=C2/C(=O)N(c3ccccc3)N=C2C)c(OC)c1`, the max response is -1.9% (inactive).

Consider `CN(C)S(=O)(=O)c1ccc(N2CCCC2)c(C(=O)Nc2cccc(F)c2)c1`, for which the max response was -3.38% (inactive).

As to `COc1ccccc1/C=N/N1CCN(Cc2ccccc2Cl)CC1`, the max response is 1.31% (inactive).

For `Brc1ccc(-c2noc(-c3ccccc3)n2)o1`, the max response is 60.7% (active).

As for `Cc1nc2nc[nH]n2c(=O)c1C/C=C/c1ccccc1`, the max response was 10.1% (inactive).

As for `CC(=O)c1ccc(NC(=O)C(C)N(C)CC(=O)Nc2ccccc2Cl)cc1` (centres undefined), the max response is 5.03% (inactive).

As to `CC1=NN(C(N)=S)C(=O)C1N=Nc1cc(Cl)ccc1Cl` (centres undefined), the max response was 4.61% (inactive).

With `Cc1ccc(Cl)cc1NC(=O)COC(=O)CC(C)(C)C`, the max response is -0.256% (inactive).

Consider `O=C1Oc2ccccc2C(=O)/C1=C/c1ccccc1O`, for which the max response is 12.4% (inactive).

In the case of `O=C(NCc1ccc2c(c1)OCO2)c1cc(F)c(F)cc1Cl`, the max response was 16.6% (inactive).

For `CCc1ccc(NC(=O)C(=O)N/N=C(\C)CC(=O)NCCOC)cc1`, the max response is 20.1% (inactive).

In the case of `Cc1ccc2c(c1)C1CN(C)CCC1N2S(=O)(=O)c1ccc(Oc2ccc([N+](=O)[O-])cc2)cc1` (centres undefined), the max response was -3.12% (inactive).

On to `Cc1ccc(-n2ncc3c2CCCC3NC(=O)c2cnccn2)cc1C` (centres undefined), for which the max response was 9.44% (inactive).

On to `CCN(CC)S(=O)(=O)c1ccc(NC(=O)c2cccnc2Cl)c(NC(=O)c2cccnc2Cl)c1`, for which the max response was -1.75% (inactive).

With `COc1ccc(NC(=O)CSc2ccc(-c3ccco3)nn2)c(OC)c1`, the max response was 9.5% (inactive).

`Cc1ccc(Cn2c(C)nc3c(c2=O)c2nc4ccccc4nc2n3Cc2ccco2)cc1`: the max response is 15.8% (active).

Consider `CCCCC(O)(CCCC)C(=O)NN(C(=O)CCl)c1ccccc1`, for which the max response was 4.18% (inactive).

As for `COc1ccc(Cl)cc1NC(=O)c1cccc(N2C(=O)C3CC=CCC3C2=O)c1` (centres undefined), the max response is -2.41% (inactive).

On to `CCc1c(C)nc2c(OC)cccc2c1Cl`, for which the max response is 10.5% (active).

For the compound `O=C(NCCOCc1ccc(Cl)cc1)c1ncn[nH]1`, the max response is -5.7% (inactive).

Regarding `COc1cccc(N2C(=O)CN(Cc3ccccc3)C2=S)c1`, the max response was -1.8% (inactive).

As for `COc1ccc(C)cc1Nc1nc(-c2c(C)[nH]c3ccccc23)cs1`, the max response is 11.4% (inactive).

As to `CN1CCN(CC(=O)Nc2cccc([N+](=O)[O-])c2)CC1`, the max response was 1.18% (inactive).

Regarding `COCCNC(=O)CCCN1C(=O)c2ccccc2Sc2ncccc21`, the max response is 5.87% (inactive).

As to `CCc1nnc(NS(=O)(=O)c2ccc(NC(=S)NC(=O)c3cccs3)cc2)s1`, the max response is 0.706% (inactive).

Take `COc1ccc(Cc2nnc(SC)[nH]c2=O)cc1`: the max response was 4.91% (inactive).

Take `CCC(CC)C(=O)Nc1c2c(nn1-c1ccc(C)cc1)CS(=O)(=O)C2`: the max response is -1.32% (inactive).

Turning to `Cc1cc(C)cc(N(CCC#N)C(=O)CN2C(=O)NC3(CCCC3)C2=O)c1`, the max response is 1.6% (inactive).

With `COc1ccc2cc(-c3[nH]ncc3CNCCn3nc(C)cc3C)ccc2c1`, the max response was 38.8% (active).

On to `Cc1cc(C)nc(-n2ncc3c2CC(c2ccc(C(C)C)cc2)CC3=O)n1` (centres undefined), for which the max response is 3.79% (inactive).

Consider `Cc1cc(-c2n[nH]c(=S)n2/N=C/C(Br)=C/c2ccccc2)n[nH]1`, for which the max response is 95.8% (active).
